Experimental data from ChEMBL document CHEMBL1961873, “Compounds: GSK PKIS; Assays: Nanosyn kinase panel” (2012).

Columns and labels:
[1] = biological target: Serine/threonine-protein kinase MARK2 (Homo sapiens) (UniProt Q7KZI7); conditions: at 1 µM
[2] = biological target: PAS domain-containing serine/threonine-protein kinase (Homo sapiens) (UniProt Q96RG2); conditions: at 0.1 µM
[3] = biological target: PAS domain-containing serine/threonine-protein kinase (Homo sapiens) (UniProt Q96RG2); conditions: at 1 µM
[4] = biological target: Phosphorylase b kinase gamma catalytic chain, skeletal muscle/heart isoform (Homo sapiens) (UniProt Q16816); conditions: at 0.1 µM
[5] = biological target: Phosphorylase b kinase gamma catalytic chain, skeletal muscle/heart isoform (Homo sapiens) (UniProt Q16816); conditions: at 1 µM
[6] = biological target: T1, Phosphorylase b kinase gamma catalytic chain, liver/testis isoform (Homo sapiens) (UniProt P15735); conditions: at 0.1 µM
T1 sequence (whole entry): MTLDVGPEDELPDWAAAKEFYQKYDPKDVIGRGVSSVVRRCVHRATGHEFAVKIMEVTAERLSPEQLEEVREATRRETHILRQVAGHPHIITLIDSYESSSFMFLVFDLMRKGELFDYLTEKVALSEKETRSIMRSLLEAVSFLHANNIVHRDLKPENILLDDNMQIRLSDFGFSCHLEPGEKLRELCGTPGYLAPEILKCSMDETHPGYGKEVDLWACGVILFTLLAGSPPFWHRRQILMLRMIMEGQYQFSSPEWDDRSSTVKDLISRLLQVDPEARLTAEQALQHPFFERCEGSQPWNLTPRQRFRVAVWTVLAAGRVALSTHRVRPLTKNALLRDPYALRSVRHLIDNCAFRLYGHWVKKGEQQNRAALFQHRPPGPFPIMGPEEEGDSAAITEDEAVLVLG

[7] = biological target: T1, Phosphorylase b kinase gamma catalytic chain, liver/testis isoform (Homo sapiens); conditions: at 1 µM
[8] = biological target: Serine/threonine-protein kinase pim-1 (Homo sapiens) (UniProt P11309); conditions: at 0.1 µM
[9] = biological target: Serine/threonine-protein kinase pim-1 (Homo sapiens) (UniProt P11309); conditions: at 1 µM
[10] = biological target: Serine/threonine-protein kinase pim-2 (Homo sapiens) (UniProt Q9P1W9); conditions: at 0.1 µM;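 also: reported value is the mean percent inhibition of PIM2, measured in the GSK PKIS kinase inhibitor set screen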
Serine/threonine-protein kinase pim-2 (Homo sapiens), sequence (Q9P1W9 whole entry, looked up): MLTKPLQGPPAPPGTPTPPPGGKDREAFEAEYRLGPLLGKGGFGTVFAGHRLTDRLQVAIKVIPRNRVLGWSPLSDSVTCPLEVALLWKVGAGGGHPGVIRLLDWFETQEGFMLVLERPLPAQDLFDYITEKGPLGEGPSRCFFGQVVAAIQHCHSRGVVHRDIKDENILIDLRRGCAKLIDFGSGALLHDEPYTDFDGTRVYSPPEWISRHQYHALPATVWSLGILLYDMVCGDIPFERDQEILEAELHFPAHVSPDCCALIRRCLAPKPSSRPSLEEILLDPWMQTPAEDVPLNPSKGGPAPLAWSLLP

Serine/threonine-protein kinase pim-1 (Homo sapiens), sequence (P11309 whole entry, looked up): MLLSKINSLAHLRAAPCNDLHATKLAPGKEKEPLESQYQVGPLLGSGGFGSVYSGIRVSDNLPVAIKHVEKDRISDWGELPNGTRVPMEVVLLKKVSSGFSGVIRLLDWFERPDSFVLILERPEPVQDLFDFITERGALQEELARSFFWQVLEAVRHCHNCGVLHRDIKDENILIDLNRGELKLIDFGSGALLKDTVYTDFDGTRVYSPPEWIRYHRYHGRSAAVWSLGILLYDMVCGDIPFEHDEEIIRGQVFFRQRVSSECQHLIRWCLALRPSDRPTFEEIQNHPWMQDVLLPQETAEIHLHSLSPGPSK
Phosphorylase b kinase gamma catalytic chain, skeletal muscle/heart isoform (Homo sapiens), sequence (Q16816 whole entry, looked up, canonical isoform): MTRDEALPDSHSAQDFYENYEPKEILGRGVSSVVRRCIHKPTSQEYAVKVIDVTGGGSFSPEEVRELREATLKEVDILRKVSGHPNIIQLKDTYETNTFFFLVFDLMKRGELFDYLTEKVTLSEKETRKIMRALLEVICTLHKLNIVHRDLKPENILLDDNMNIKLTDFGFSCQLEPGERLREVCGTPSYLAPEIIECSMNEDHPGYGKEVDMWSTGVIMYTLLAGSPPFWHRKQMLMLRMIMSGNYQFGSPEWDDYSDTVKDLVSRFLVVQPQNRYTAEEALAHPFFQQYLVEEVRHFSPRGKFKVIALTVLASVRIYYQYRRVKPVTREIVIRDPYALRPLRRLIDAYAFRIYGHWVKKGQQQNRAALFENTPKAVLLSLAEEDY
Serine/threonine-protein kinase MARK2 (Homo sapiens), sequence (Q7KZI7 whole entry, the tested form may be a part): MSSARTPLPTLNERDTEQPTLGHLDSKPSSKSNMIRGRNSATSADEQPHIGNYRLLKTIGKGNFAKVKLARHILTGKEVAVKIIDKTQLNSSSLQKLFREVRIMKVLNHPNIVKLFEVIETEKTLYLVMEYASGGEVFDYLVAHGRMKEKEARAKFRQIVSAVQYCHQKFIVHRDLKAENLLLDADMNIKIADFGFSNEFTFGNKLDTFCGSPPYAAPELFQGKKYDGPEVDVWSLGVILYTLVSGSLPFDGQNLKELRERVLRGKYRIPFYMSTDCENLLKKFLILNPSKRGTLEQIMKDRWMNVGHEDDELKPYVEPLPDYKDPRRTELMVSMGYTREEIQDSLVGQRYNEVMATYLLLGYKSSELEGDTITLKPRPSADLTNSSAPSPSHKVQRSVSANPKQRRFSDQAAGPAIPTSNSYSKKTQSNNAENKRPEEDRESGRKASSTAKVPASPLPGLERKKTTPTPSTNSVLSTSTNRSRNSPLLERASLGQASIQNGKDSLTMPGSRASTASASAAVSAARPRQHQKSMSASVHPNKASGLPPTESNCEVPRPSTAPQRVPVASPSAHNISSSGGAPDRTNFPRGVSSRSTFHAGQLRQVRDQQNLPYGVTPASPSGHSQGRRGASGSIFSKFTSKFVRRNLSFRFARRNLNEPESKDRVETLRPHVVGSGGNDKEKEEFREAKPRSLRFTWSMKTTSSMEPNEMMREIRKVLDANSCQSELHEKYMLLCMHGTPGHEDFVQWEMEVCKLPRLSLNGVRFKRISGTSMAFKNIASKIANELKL
PAS domain-containing serine/threonine-protein kinase (Homo sapiens), sequence (Q96RG2 whole entry, the tested form may be a part, canonical isoform): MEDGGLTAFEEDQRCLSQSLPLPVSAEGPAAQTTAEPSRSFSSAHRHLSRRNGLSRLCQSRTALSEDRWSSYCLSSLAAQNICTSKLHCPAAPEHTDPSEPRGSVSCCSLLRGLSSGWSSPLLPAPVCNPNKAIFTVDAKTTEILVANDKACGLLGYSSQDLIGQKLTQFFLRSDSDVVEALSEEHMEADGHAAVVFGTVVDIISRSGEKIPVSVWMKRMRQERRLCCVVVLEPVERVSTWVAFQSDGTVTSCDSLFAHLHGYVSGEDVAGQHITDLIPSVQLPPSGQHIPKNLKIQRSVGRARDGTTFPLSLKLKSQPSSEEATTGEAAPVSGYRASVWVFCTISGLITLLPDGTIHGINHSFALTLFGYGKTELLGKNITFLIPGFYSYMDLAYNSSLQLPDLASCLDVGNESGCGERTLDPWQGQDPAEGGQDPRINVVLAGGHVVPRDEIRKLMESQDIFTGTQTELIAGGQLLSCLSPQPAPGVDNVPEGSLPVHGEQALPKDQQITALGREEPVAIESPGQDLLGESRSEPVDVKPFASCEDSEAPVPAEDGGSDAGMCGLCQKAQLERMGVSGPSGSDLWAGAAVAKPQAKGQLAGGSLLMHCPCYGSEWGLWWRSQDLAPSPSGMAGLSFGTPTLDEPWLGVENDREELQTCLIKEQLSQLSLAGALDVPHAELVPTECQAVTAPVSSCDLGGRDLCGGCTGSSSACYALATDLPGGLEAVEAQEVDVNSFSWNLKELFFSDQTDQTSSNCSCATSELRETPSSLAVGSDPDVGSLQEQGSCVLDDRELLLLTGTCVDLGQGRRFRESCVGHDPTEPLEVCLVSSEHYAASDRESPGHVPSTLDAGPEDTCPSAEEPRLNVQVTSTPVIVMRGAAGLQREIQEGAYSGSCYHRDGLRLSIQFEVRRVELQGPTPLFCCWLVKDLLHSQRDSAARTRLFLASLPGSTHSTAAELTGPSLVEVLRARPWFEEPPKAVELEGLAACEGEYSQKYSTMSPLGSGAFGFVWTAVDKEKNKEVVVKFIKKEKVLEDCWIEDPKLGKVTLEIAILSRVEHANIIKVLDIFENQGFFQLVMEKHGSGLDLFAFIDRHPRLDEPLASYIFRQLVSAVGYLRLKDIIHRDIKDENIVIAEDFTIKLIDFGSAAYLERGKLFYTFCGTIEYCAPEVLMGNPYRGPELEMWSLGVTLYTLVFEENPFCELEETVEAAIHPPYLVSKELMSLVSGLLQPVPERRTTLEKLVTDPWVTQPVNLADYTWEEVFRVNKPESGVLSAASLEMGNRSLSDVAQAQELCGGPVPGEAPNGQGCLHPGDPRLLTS

Row | Compound | inhibition [1] [%] | inhibition [2] [%] | inhibition [3] [%] | inhibition [4] [%] | inhibition [5] [%] | inhibition [6] [%] | inhibition [7] [%] | inhibition [8] [%] | inhibition [9] [%] | inhibition [10] [%]
1 | Cc1nnc(-c2ccc(C)c(-c3ccc(C(=O)NCc4ccc(Cl)cc4)cc3)c2)o1 | 2.93 | -0.31 | 0.36 | 4.66 | 5.75 | 5.44 | 5.11 | 0.2 | 1.19 | -3.59
2 | COc1cc(Nc2ncc3c(C)nc(-c4cccc(C(F)(F)F)c4)n3n2)cc(OC)c1OC | 3.54 | -0.04 | 0.78 | 5.08 | 11.8 | 4.94 | 6.94 | 0.28 | 2 | 0.34
3 | COc1cc2ncn(-c3cc(OCc4ccccc4C(F)(F)F)c(C(C)=O)s3)c2cc1OC | 1.04 | 0.79 | 1 | 2.96 | 2.39 | 4.43 | 4.18 | -0.09 | 0.89 | 0.28
4 | C#Cc1cccc(Nc2ncnc3ccc(OCCCCNCCS(C)(=O)=O)cc23)c1 | 2.74 | 0.02 | 4.19 | 5.74 | 19 | 5.8 | 6.86 | 6.27 | 39.5 | -2.91
5 | NCc1ccc(-n2c(-c3nonc3N)nc3cnccc32)cc1 | 23.4 | 0 | 2.53 | 7.71 | 16 | 6.79 | 4.79 | 34.4 | 82.8 | 8.18
6 | C[C@@H](Oc1cc(-n2cnc3ccc(OC4CCN(C)CC4)cc32)sc1C(N)=O)c1ccccc1Cl | 9.93 | -0.56 | 0.38 | 2.08 | 5.16 | 5.55 | 4.86 | 16.1 | 65.3 | -4.35
7 | Cc1ccc(C(=O)NC(C)C)cc1-c1ccc(C(=O)NCC2CC2)cc1 | 2.12 | 0.53 | 0.4 | -0.31 | 1.18 | -5.49 | -6.57 | 0.13 | 0.56 | 0.1
8 | CN(C)CCCNc1nccc(-c2c(-c3ccc(F)cc3)nn3cc(C(F)(F)F)ccc23)n1 | 2.71 | 0.83 | -0.37 | -0.27 | 2.68 | 2.52 | 0.17 | 0.62 | 1.32 | -3.76
9 | CN(C)c1ccc2c(c1)/C(=C/Nc1ccc(S(N)(=O)=O)cc1)C(=O)N2 | 18.6 | -0.32 | -0.69 | 15.3 | 49.3 | 2.06 | 13.8 | 1.26 | 1.23 | 0.23
10 | C[C@@H](Oc1cc(-n2cnc3ccc(OCC4CCN(C)CC4)cc32)sc1C(N)=O)c1ccccc1Cl | 19.7 | -0.74 | 3.45 | 2.43 | 10.2 | 8.59 | 9.94 | 18.5 | 70 | 0.64
11 | COC(=O)Nc1nc2ccc(Sc3ccc(NC(=O)Nc4cc(C(F)(F)F)ccc4F)cc3)cc2[nH]1 | -0.67 | 1.15 | 2 | 8.5 | -0.17 | 1.59 | 0.05 | 33.7 | -0.09 | -0.3
12 | COc1cc(Nc2ncc3c(C)nc(-c4cccc(Oc5ccccc5)c4)n3n2)cc(OC)c1OC | 5.64 | 0.54 | -0.72 | -0.01 | 5.67 | 2.66 | -0.4 | 0.91 | 1.16 | 0.23
13 | O=C1Nc2ccccc2/C1=C/Nc1ccc(-n2cncn2)cc1 | 10.2 | 0.03 | 1.73 | 9.39 | 33.6 | 5.95 | 18.7 | 0.85 | 0.68 | 0.56
14 | Cc1ccc(NC(=O)c2ccoc2)cc1-c1ccc(C(=O)NCC2CC2)cc1 | -0.97 | 1.03 | 0.47 | 3.88 | 1.73 | 3.37 | 3.24 | 0.53 | 0.47 | -0.3
15 | COc1ccc2ncn(-c3cc(O[C@H](C)c4ccccc4Cl)c(C(N)=O)s3)c2c1 | 0.49 | -0.21 | 0.54 | 5.98 | 7.62 | 6 | 5 | -0.74 | 3.29 | -3.96
16 | NS(=O)(=O)c1ccc(N/N=C2\C(=O)Nc3ccc(-c4cnco4)cc32)cc1 | 16.6 | 0.16 | 4.38 | 5.17 | 27.9 | 1.94 | 4.44 | 4.65 | 38.9 | -0.37
17 | O=C1Nc2ccc(I)cc2C1=Cc1cc(Br)c(O)c(Br)c1 | 2.16 | -2.03 | -1.55 | -0.98 | 3.92 | 4.05 | 4.75 | 2.05 | 11.4 | 0.13

Row | Compound | inhibition [1] [%] | inhibition [2] [%] | inhibition [3] [%] | inhibition [4] [%] | inhibition [5] [%] | inhibition [6] [%] | inhibition [7] [%] | inhibition [8] [%] | inhibition [9] [%] | inhibition [10] [%]
18 | c1ccc(Oc2ccc(Nc3ncc(-c4ccccc4)o3)cc2)cc1 | 0.42 | -0.25 | 0.08 | 0.99 | 2.96 | 1.62 | 0.32 | 0.45 | 0.21 | 0.31
19 | NS(=O)(=O)c1ccc(Nc2cc(-c3ccc(O)c(F)c3)n[nH]2)cc1 | 7.38 | -0.77 | -1.58 | -0.19 | 16 | -5.86 | -3.66 | -1.13 | 0.95 | -0.39
20 | COc1cc2ncn(-c3cc(OCc4cccs4)c(C(N)=O)s3)c2cc1OC | 2.32 | 2.13 | 6.7 | 3.47 | 6.14 | 3.82 | 10.1 | 0.81 | 2.01 | -2.64
21 | Fc1ccc(-c2ncn(C3CCNCC3)c2-c2ccnc(Oc3ccc(Oc4ccccc4)cc3)n2)cc1 | 4.07 | -2.03 | -0.39 | 0.96 | -5.23 | 5.51 | 6.26 | 0.09 | 0.87 | -0.33
22 | Fc1ccc(-c2ncn(CCCN3CCOCC3)c2-c2ccncc2)cc1 | 2.44 | 0.57 | 0.36 | 1.86 | 2.09 | -0.42 | -2.63 | -0.06 | -0.27 | 0.24
23 | Fc1ccc(-c2ncn(C3CCNCC3)c2-c2ccnc(Oc3ccc(F)c(F)c3)n2)cc1 | 1.71 | -0.38 | -0.29 | 6.75 | 10.8 | 4.85 | 4.7 | -1.11 | -0.52 | -3.98
24 | O=C(Nc1ccc(Oc2ccc3[nH]c(NC(=O)c4ccccc4)nc3c2)cc1)Nc1cc(C(F)(F)F)ccc1F | 1.49 | 0.68 | 0.73 | 1.45 | 7.47 | 3.99 | 4.6 | 0.97 | 0.07 | -0.34
25 | CN(C)CCOc1ccc(-c2cc(-c3ccc4c(c3)CCC4=NO)c(-c3ccncc3)o2)cc1 | 0.33 | 1.53 | 1.21 | 1.83 | 5.45 | -1.99 | -1.19 | 0.55 | 0.18 | -0.09
26 | COc1cc(Nc2ncc(-c3ccccc3)o2)cc(OC)c1OC | 15.6 | 0.63 | -0.67 | 3.23 | 20.9 | -2.9 | -2.15 | 0.68 | 2.12 | 0.06
27 | Nc1nccc(-c2c(-c3ccc(F)cc3)ncn2C2CCC(O)CC2)n1 (stereo not given) | 2.02 | -0.7 | -1.02 | -1.17 | 0.55 | -4.04 | -5.93 | -0.95 | -1.37 | 1.27
28 | CCc1ccc(Oc2nccc(-c3c(-c4ccc(F)cc4)ncn3C3CCNCC3)n2)cc1 | 4.62 | -0.7 | 0.69 | 1.39 | 2.98 | 5.05 | 5.44 | 2.14 | 1.74 | 0.08
29 | COc1cc(N2CCN(C(C)C)CC2)ccc1Nc1nc(Nc2ccc(F)cc2C(=O)NC[C@@H](O)CO)c2cc[nH]c2n1 | 1.35 | -0.25 | 0.96 | 21 | 62 | 6.76 | 21.1 | -0.41 | 1.79 | -3.35
30 | CN(c1ccc(NC(=O)Nc2c(Cl)cccc2Cl)cc1)c1ccnc(Nc2cccc(CS(C)(=O)=O)c2)n1 | 2.99 | 0.68 | 2.77 | 2.51 | 8.06 | 2.8 | 6.5 | -0.26 | 0.34 | 0.03
31 | CCN(CC)Cc1ccc(Nc2nccc(-c3cnn4ncccc34)n2)cc1 | 16.2 | -0.55 | -0.46 | 6.04 | 28.2 | 5.93 | 15.3 | 2.49 | 23 | -3.66
32 | NC(=O)c1cc(-c2ccncc2)cc(-c2ccccc2)c1N | 4.3 | 0.12 | -1.32 | 5.69 | 4.23 | 5.49 | 5.48 | 1.39 | 1.24 | -0.25
33 | COc1cccc(-n2cnc3c(N/N=C/c4ccncc4)ncnc32)c1 | 4.05 | 1.87 | 4.15 | -0.02 | 2.55 | 1.83 | 6.48 | -0.24 | -0.03 | -3.51
34 | O=C(Nc1n[nH]c2cc(-c3ccccc3)ccc12)C1CC1 | 3.6 | 0.21 | -1.15 | 8.27 | 7.18 | 5.27 | 4.5 | 1.3 | 0.46 | 0.26
